PubChem BioAssay (NCI)
The panel holds about 83,000 compounds, 20% with a hit somewhere; the sample as a whole holds those more often.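 How to read the values: 0–100, growth inhibition (40 = 60% inhibited); 0, no net growth; -100 to 0, cell death (-40 = 40% of starting cells died; -100 = all dead).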 A number with no mark means an inactive call. Active and inactive are the calls of the source. How the source made its calls: active means growth percent below 10; inactive means the rest.

Tests used:
Assay in all cases: NCI-60 one-dose screen, 48 h (100 = growth as untreated, 0 = no growth, -100 = all killed)
Conditions in all cases: 10 µM
NCI-H23 lung = system: NCI-H23 lung
NCI-H226 lung = system: NCI-H226 lung
HOP-62 NSCLC = system: HOP-62 NSCLC
NCI-H460 lung = system: NCI-H460 lung
HOP-92 NSCLC = system: HOP-92 NSCLC
NCI-H522 lung = system: NCI-H522 lung
A549/ATCC NSCLC = system: A549/ATCC NSCLC
786-0 renal = system: 786-0 renal
COLO 205 colon = system: COLO 205 colon
NCI-H322M lung = system: NCI-H322M lung

Compound | growth (NCI-H23 lung) | growth (NCI-H226 lung) | growth (HOP-62 NSCLC) | growth (NCI-H460 lung) | growth (HOP-92 NSCLC) | growth (NCI-H522 lung) | growth (A549/ATCC NSCLC) | growth (786-0 renal) | growth (COLO 205 colon) | growth (NCI-H322M lung) [%]
CCN(CC)CCNc1ccc(C)c2sc3cc(Cl)ccc3c(=O)c12 | 55% | 75.2% | 66.9% | 1.44% (active) | 22% | 42.7% | 31.1% | 43.3% | -67.3% (active) | 
COc1cc(/C=C/c2cc(/C=C/c3ccc(O)c(OC)c3)n(C(=O)Nc3ccccc3Cl)n2)ccc1O | -25.8% (active) | -3.72% (active) | 8.39% (active) | 7.39% (active) | -14.4% (active) | -18.7% (active) | 8.75% (active) | -14.8% (active) | -73.5% (active) | 
CC(=O)OC1CC2C(C)(C)CCC[C@]2(C)C2=C1C(O)=C(C(C)C)C(=O)C2=O (stereo partly drawn) | 9.91% (active) | -71.1% (active) | -40.3% (active) | -39.8% (active) | -79.2% (active) | 58.6% | 6.64% (active) | -3.43% (active) |  | 
S=C(SSC(=S)N(c1ccccc1)c1ccccc1)N(c1ccccc1)c1ccccc1 | 100% | 99.2% | 97.6% | 106% | 86.2% | 81.1% | 82% | 105% | 132% | 
CCOC(=O)C1=CSC2=NC3=C(CCC/C3=C\c3cc(OC)c(OC)c(OC)c3)C(c3cc(OC)c(OC)c(OC)c3)N12 (stereo not drawn) | 52.3% | 67.5% | 74.5% | 23.3% | 84.8% | 95.4% | 65.1% | 91.3% |  | 
O=C(/C=C/c1cccc(B(O)O)c1)c1cccc(B(O)O)c1 | -0.41% (active) | -59.2% (active) | -34.7% (active) | 23.3% | 69.6% | -9.1% (active) | 34.2% | -88.6% (active) |  | 
CNC(=O)c1cc(Oc2ccc3c(c2)sc2nc(-c4ccc(N)cc4)cn23)ccn1 | 35% | 61.8% | 46.8% | 10.1% | 58.4% | -22.6% (active) | 24.5% | 19.4% |  | 
Nc1ncnc2c1ncn2C1(CO)OCC(O)C(O)C1O (stereo not drawn) | 96.8% | 107% | 91.4% | 107% | 113% | 82.4% | 96.7% | 101% | 113% | 
CN(C)CCCSc1ccccc1NC1=C(Cl)C(=O)C(Nc2ccccc2SCCCN(C)C)=C(Cl)C1=O | -43.4% (active) | 93.5% | 118% | 103% | 79% | -78.2% (active) | 101% | 42.9% | 17.9% | 
COc1ccc(-c2cc(-c3ccccc3)nc(SCCCCCCC(=O)NO)n2)cc1 | 50.9% | 72.3% | 57.2% | 36% | 49.3% | 18.8% | 50.1% | 79.8% |  | 
Cc1ccc(Cl)cc1NC(=O)CCl | 74.2% | 99.4% | 108% | 98.4% | 92.1% | 55.6% | 89.9% | 81.2% | 110% | 
O=S(=O)(O)c1cccc(Nc2ccc3ccccc3c2)c1 | 92% | 86.5% | 84.4% | 101% | 74.8% | 87.9% | 94.1% | 104% | 97.8% | 
COc1cc2nc(SCC(=O)Nc3cc(OC)c(OC)c(OC)c3)n(Cc3ccccc3)c(=O)c2cc1OC | 69.6% | 45.9% |  |  |  |  | 28.1% | -6.9% (active) | 96.2% | 65.2
Nc1nc(Cn2c(-c3nonc3N)nc3ccccc32)nc(N2CCCCC2)n1 | 90.5% | 94.4% | 91.7% | 99.4% | 82.3% | 71.7% | 93.1% | 92% |  | 
CC(=O)Nc1ccc(CC[C@H]2CCC/C=C/[C@@H]3C[C@H](O)C[C@H]3[C@H](O)/C=C/C(=O)O2)cc1 | -19% (active) | 10.1% | 15.7% | 13.3% | -15% (active) | -39.3% (active) | 11.9% |  |  | 
COc1ccc2c(c1)C(=O)/C(=C/c1cccc(OCC(=O)c3ccc([N+](=O)[O-])cc3)c1)CO2 | -15% (active) | 70.5% | 77% | 73.9% | 60.9% | -53.4% (active) | 23.7% | 82.8% | 98.4% | 
Cc1cc(=O)n2nnc3cc(Cl)c(Cl)cc3n12 | 95.6% | 112% | 111% | 113% | 101% | 53.9% | 104% | 108% | -63.7% (active) | 
COc1ccc2nc(-c3ccc(Cl)cc3)cc(-c3nnc(SC/C(=N\O)c4ccccc4)n3-c3ccccc3)c2c1 | 92.9% | 82.5% | 109% | 86.9% | 95.4% | 82.7% | 63.1% | 88.1% | 98.7% | 
COc1ccc(/C=C2/SC(=S)NC2=O)c(OC)c1OC | 73.9% | 81.6% | 69.2% | 90.3% | 36.8% | 73.3% | 79.5% | 87.9% | 105% | 
COc1cc(-c2nn(-c3ccc(NC(=O)NCCNS(=O)(=O)c4ccc(F)cc4)cc3)cc2-c2ccncc2)ccc1Cl | 12.7% | 36.2% | 29.7% | 0.926% (active) | -6.87% (active) | -10.4% (active) | 15.7% | -8.2% (active) | -63.5% (active) | 
COc1cc2c(cc1NC(=O)C(F)(F)F)-c1ccc(NC(=O)C(F)(F)F)cc1C2 | 86.9% | 47.9% | 45.4% | 97.8% | 90.3% | 99.2% | 92.2% | 98.6% | 112% | 
COc1ccc2cc(-c3nc4ccccc4s3)c(Cl)nc2c1OC | 84.4% | 93.9% | 90.7% | 98.4% | 85.3% | 101% | 110% | 119% | 98% | 
C=CCn1c(SCC(=O)Nc2ccc(C(=O)/C=C/c3cc(OC)c(OC)c(OC)c3)cc2)nnc1-c1cc(-c2ccc(Cl)cc2)nc2ccccc12 | 88.7% | 89.1% | 97.5% | 93.1% | 83% | 83.1% | 96.7% | 74.2% | 115% | 
CCOC(=O)C1C(C(=O)OCC)C2C(=O)C3C(C(=O)OCC)C(C(=O)OCC)C3C(=O)C12 (stereo not drawn) | 98.9% | 100% | 96.2% | 103% | 104% | 104% | 100% | 103% | 120% | 
CC(=O)N[C@H](C(=O)N[C@@H](CCCNC(=N)N)C(=O)N[C@@H](CCCCN)C(=O)N[C@@H](CCCNC(=N)N)C(=O)N[C@]1(C)CCC/C=C\CCC[C@@](C)(C(=O)N[C@@H](CC(C)C)C(=O)N[C@@H](CC(C)C)C(=O)N[C@@H](CCC(N)=O)C(=O)N[C@@H](CCC(=O)O)C(=O)N[C@@H](CCCNC(=N)N)C(=O)N[C@@H](CCC(=O)O)C(=O)N[C@@H](CC(C)C)C(=O)N[C@H](C(=O)N[C@@H](CCC(=O)O)C(N)=O)C(C)C)NC(=O)[C@H](CCCNC(=N)N)NC(=O)[C@H](CC(C)C)NC1=O)C(C)C | 106% | 102% | 109% | 105% | 115% | 96.8% | 94.7% | 98.1% | 102% | 
CCn1c(SCc2ccc(C)cc2)nnc1-c1nn(-c2ccc(Cl)cc2Cl)c(-c2ccc(Cl)cc2)c1C | 3.53% (active) | 11.6% | 9.33% (active) | 8.69% (active) | -17.2% (active) | -17.4% (active) | 9.87% (active) | 12.2% | -34.3% (active) | 
